“And” between values parts separate entries of the source, which are not always exact repeats. Equal values may be shown once. Values without a mark were called inactive. The source made the active and inactive calls.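 Rule for the calls: active = efflux inhibition above 0.42, the validation set average plus 4 SD; inconclusive = no clear call, values can overlap the other calls; inactive = the rest.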

This assay in a line: inhibitors of fungal efflux pumps CDR1, CDR2, MDR1, pilot screen, validation compound set, multiplex, phenotypic (AID 588506).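 Note: Nile Red retained in cells so higher fluorescence means more efflux inhibition; 0 = negative control wells and 1 = enniatin B 25 µM full block.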 The following applies: S. cerevisiae pump-expressing triplex, Nile Red efflux flow cytometry; at 10 µM; active compounds read high; the pumps come from Candida albicans. In general terms: A flow cytometer gives signals particle by particle.
With `S=C(NCCOCCOCCNC(=S)Nc1ccccc1)Nc1ccccc1`, the efflux inhibition (fraction of control) was 0.55 (active).
Take `Cc1ccc(CN2CCN(Cc3cn[nH]c3C3CCCCC3)CC2CCO)cc1` (configuration not stated): the efflux inhibition (fraction of control) is 0.08.
`OCCC1CN(Cc2ccccc2-c2ccco2)CCN1C1CCCC1` (configuration not stated): the efflux inhibition (fraction of control) was 0.04.
Turning to `COc1ccc2oc(-c3ccco3)cc(=O)c2c1`, the efflux inhibition (fraction of control) was -0.28.
In the case of `Nc1nc2c(nc(SCc3ccccc3Br)n2C2OC(CO)C(O)C2O)c(=O)[nH]1` (configuration not stated) it was 0.12; in that of `O=C(CCC(=O)NCCO)NCCO`, 0.04.
`Cc1cc(=O)[nH]c(=S)[nH]1`: the efflux inhibition (fraction of control) was 0.12.
For the molecule `CN(C)C(=O)Oc1cccc([N+](C)(C)C)c1`, the efflux inhibition (fraction of control) is 0 and -0.13.
With `COc1cc(/C=C/C(=O)O)cc(S(=O)(=O)NCCCO)c1OC` the figure was -0.13; with `COC(=O)c1sccc1NC(=O)Nc1ccccc1F`, -0.28; with `CC1(C)C(=O)OC(/C=C\c2ccccc2)C(C)(C)C1=O` (configuration not stated), -0.09.
For `O=C(/C=C/c1ccc(F)cc1)NC(=S)N1CCCCC1c1cccnc1` (configuration not stated), the efflux inhibition (fraction of control) was -0.13.
`COc1cc2c(cc1OC)C1(CCCC1)CNC2c1cccc([N+](=O)[O-])c1` (configuration not stated): the efflux inhibition (fraction of control) is 0.05.
Consider `O=C(NCCO)c1ccc(Cl)c(Cl)c1`, for which the efflux inhibition (fraction of control) was 0.78 (active).
For `N#C/C(=C\c1ccc(O)c(O)c1)C(=O)NCCCc1ccccc1`, the efflux inhibition (fraction of control) is 0.08.
In the case of `CSCC[C@H](NC(=O)OC(C)(C)C)C(=O)N1CCC(C(=O)N[C@@H](C)C(=O)O)CC1` it was -0.22; in that of `Cc1cc(-c2nn(-c3ccccc3F)cc2CN2CCCC(O)C2)c(C)s1` (configuration not stated), -0.04.

The record behind these values is PubChem BioAssay.
